The whole screen tested about 360,000 compounds, of which about 5,000 (1.4%) were called active. The sample as a whole holds a higher share of actives than the screen did. A number with no mark means an inactive call.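 Rule for the calls: active = inhibition of 50% or more, scaled per plate between neutral and stimulator controls; inactive = the rest.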
Assay: blockers of Ca2+-induced mitochondrial swelling – biochemical, isolated mouse mitochondria, absorbance, primary screen (AID 602449);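 note: 0% = DMSO wells given calcium and 100% = 1 mM EGTA wells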
Conditions: 30 min, at 10 µM, stronger effect = higher value

| Compound | inhibition |
| --- | --- |
| COc1cc(OC)cc(-c2c(-c3cccs3)c3cc(-c4ccc(OC)nc4)ccc3n2C)c1 | -0.4% |
| CCNS(=O)(=O)c1ccc(NC(=O)Nc2cccc(C(F)(F)F)c2)cc1 | 93.6% (active) |
| CCOc1ccc(NC(=O)CN(C)C(=O)CSc2ccccc2)cc1OCC | 1% |
| CCOc1ccc(S(=O)(=O)Nc2nccs2)cc1 | 0.5% |
| CN(c1cccc(NC(=O)Nc2ccc(Cl)cc2)c1)S(C)(=O)=O | 92.2% (active) |
| O=C1c2ccccc2S(=O)(=O)N1Cc1c(F)cccc1Cl | -0.3% |
| C[C@H](CO)N1C[C@H](C)[C@@H](CN(C)C(=O)NC2CCCCC2)Oc2ccc(NC(=O)c3ccncc3)cc2C1=O | -0.8% |
| c1ccc2c(c1)CSc1sccc1C2=C1CCNCC1 | 94.3% (active) |
| O=C(O)CC/C(=C\c1cc2c(cc1Br)OCO2)c1nc2ccccc2s1 | 0.4% |
| O=S1(=O)CC(NCc2ccccc2)C(Nc2ccc(Cl)cc2)C1 (configuration not stated) | -0.2% |
| S=C(NCc1ccco1)Nc1ccc2c(c1)OCCO2 | -2.6% |
| CC(C)(CNC(=O)Cc1ccc(Cl)cc1Cl)N1CCOCC1 | 1.9% |
| O=S(=O)(O)c1cc2onnc2c2ccccc12 | 0.1% |
| CCCCN1C(N)=NC[C@@H]1Cc1ccccc1 | -0.6% |
| COCCn1c(SCC(=O)Nc2cc(OC)ccc2OC)nc2c(c1=O)SC(C)C2 (configuration not stated) | 1.2% |
| COC(=O)[C@@]12C[C@@H](CC(=O)NCc3cccc(C(F)(F)F)c3)C(=O)N(Cc3ccco3)C1=CCC(C)(C)C2 | -0.5% |
| Cc1ccc(S(=O)(=O)N(C)C)cc1NC(=O)COC(=O)/C=C/c1cccs1 | -1.3% |
| CC(Cc1cccs1)NC(=O)c1cccc(Cl)c1 (configuration not stated) | 4.2% |
| O=C(CSc1nnc(-c2cccs2)n1Cc1ccco1)c1ccc2c(c1)OCO2 | -1.2% |
| Clc1ccc(C2=CSC3=Nc4cccc5cccc(c45)N23)cc1 | 6.8% |
| COc1ccc(NS(=O)(=O)c2cc(NC(=O)CC(=O)c3ccc([N+](=O)[O-])cc3)ccc2C)cc1 | 73% (active) |
| COC(=O)c1nc(NC(=O)c2ccc(F)cc2)n[nH]1 | 11.4% |
| Cc1cc2ncn(CCCCOc3ccccc3)c2cc1C | 77.9% (active) |
| COc1ccc(C(C)NC(=O)C2CCCC2)cc1 (configuration not stated) | 0.1% |
| COC(=O)c1ccc(C(=O)NC2CC(C)(C)Cc3c2cnn3-c2ccc(F)cc2)nc1 (configuration not stated) | -1.7% |
| COc1ccc(NC(C)=O)cc1NC(=O)CN1CCN(C2c3ccccc3-c3ccccc32)CC1 | -1.5% |
| Cc1cc(C)c(NC(=O)c2oc3ccccc3c2COc2ccccc2)c(C)c1 | 1.5% |

From PubChem BioAssay AID602449 (Sanford-Burnham Center for Chemical Genomics, 2012)
